Bioassay records from PubChem.
aSyn 5UTR act – Activators via SNCA 5'UTR binding, MLPCN; actives 7.1% (n = 300,000); alpha-synuclein 5'UTR reporter, activators screen; AID 1814; activity score, % (tested at 7.5 µM), hits read low; in the data active = activity score below about -60%
Numbers stand for hits. The list is a sample of the results.

For O=C(NCCc1cccs1)c1cccs1 the results were aSyn 5UTR act -147.
CC(C)NC(=O)c1ccc2c3n(nc2c1)-c1ccc(Cl)cc1CO3 was read as aSyn 5UTR act -176.
`COc1cccc(NC(=O)COc2ccccc2C(N)=O)c1` gave aSyn 5UTR act -75.
Screening CCc1cccc(NC(=O)COc2ccccc2)c1 returned aSyn 5UTR act -92.
For CC(=O)c1cccc(NC(=O)CN2C=NS(=O)(=O)c3ccc(C)cc32)c1 the results were aSyn 5UTR act -124.1.
`COc1ccnc(N=CNOCc2ccc(C)cc2)c1C#N` gave aSyn 5UTR act -100.
C/C(CC1CC(COCC(C)C)OC1=O)=N\Nc1nc(-c2ccccc2)cs1 (configuration not stated) was read as aSyn 5UTR act -82.
Screening C[C@H]1C=CC(=O)O[C@H]1c1ccccc1 returned aSyn 5UTR act -142.
Screening CCOc1ccc(NC(=O)c2nn(C)cc2Br)cc1 returned aSyn 5UTR act -154.
For Cc1ccc(C(=O)Cc2cc3ccccc3oc2=O)c(C)c1 the results were aSyn 5UTR act -129.8.
For CCn1c2ccccc2c2cc(NC(=O)CSc3nnc(-c4ccccc4)o3)ccc21 the results were aSyn 5UTR act -155.4.
Screening COC(=O)c1cc(Br)ccc1-c1ccc(/C=N/n2nnnc2N)o1 returned aSyn 5UTR act inactive.
Screening COc1ccnc(Oc2ccc(C)cc2)c1C#N returned aSyn 5UTR act -81.
For CCCCCC(C)NC(=S)NC(=O)c1cc(S(=O)(=O)N2CCOCC2)ccc1C (configuration not stated) the results were aSyn 5UTR act inactive.
For CC1CCCCN1C(=O)CSc1nc2ccsc2c(=O)n1Cc1ccccn1 (configuration not stated) the results were aSyn 5UTR act -119.5.
For CC(=O)c1ccc(NC(=O)CN2CCCC2)cc1 the results were aSyn 5UTR act -63.
Screening COc1ccc2c(c1OC)C(=O)N(c1ccc(F)cc1)C2 returned aSyn 5UTR act -159.
`Clc1cccc(-c2cc3nc4c(c(NCc5ccco5)n3n2)CCCC4)c1` gave aSyn 5UTR act -115.
Screening Cc1ccc(NC(=O)C(=O)NCCCN2CCCC2=O)cc1 returned aSyn 5UTR act -71.
Screening O=c1oc2ccccc2n1CSc1nc2ccccc2s1 returned aSyn 5UTR act -99.2.
For O=C(NNC(=S)Nc1ccc(Cl)cc1)c1cccs1 the results were aSyn 5UTR act -125.
`O=C(OCCC1Oc2cccnc2NC1=O)c1ccc([N+](=O)[O-])cc1` (configuration not stated) gave aSyn 5UTR act inactive.
Screening Cc1ccc2nc3ccc(N4CCCC4)nn3c(=O)c2c1 returned aSyn 5UTR act -162.5.
CCCCOc1ccc(-c2ncc(C(=O)O)c(C)n2)cc1 was read as aSyn 5UTR act -123.0.
Cc1ccc(-c2cc(N)n(-c3ccc(F)cc3)n2)cc1 was read as aSyn 5UTR act -147.
`Fc1ccc(-c2nnc(CSc3nnc4ccccn34)o2)cc1` gave aSyn 5UTR act -116.
`Cc1ccc(-c2noc(CNc3ccccc3)n2)cc1` gave aSyn 5UTR act -78.
`Nc1c(C(=O)O)cnc2c(-c3ccc(Cl)cc3)cnn12` gave aSyn 5UTR act -72.0.
`CN(C)c1ccc(C(=O)c2ccccc2C(=O)O)cc1[N+](=O)[O-]` gave aSyn 5UTR act -77.1.
Cc1ccc(C)c(NC(=O)Nc2ccc3c(c2)OCO3)c1 was read as aSyn 5UTR act -73.
CCOc1ccc(/C=N/Nc2ccccn2)cc1OC was read as aSyn 5UTR act -177.
`Cc1ccc(/C=N/Nc2ccc(Cl)c(C(=O)O)c2)s1` gave aSyn 5UTR act -153.
For O=C(COc1ccccc1Cl)c1ccc2c(c1)CCCC2 the results were aSyn 5UTR act -201.
COc1ccc(CCn2c(=N)c(C(=O)NCC3CCCO3)cc3c(=O)n4cccc(C)c4nc32)cc1 (configuration not stated) was read as aSyn 5UTR act -116.
For N#C/C(=N\Nc1ccc(Cl)c(Cl)c1)C(=O)C1CC1 the results were aSyn 5UTR act -97.3.
`CCn1cc(C(=O)NCCCN(C)C)c(=O)c2cc(F)c(N3CCN(C)CC3)cc21` gave aSyn 5UTR act -65.
For O=C(/C=C/c1cccs1)Nc1ccc([N+](=O)[O-])cc1 the results were aSyn 5UTR act -147.
Cc1cccn2c(CN(C)CCC3CCCCO3)c(C(=O)N3CCCCC3)nc12 (configuration not stated) was read as aSyn 5UTR act -69.
Screening COc1ccc(C(=O)Cn2c(=N)n(C)c3ccccc32)cc1 returned aSyn 5UTR act -62.
For CS(=O)(=O)c1cnc2c(-c3ccc(F)cc3)cnn2c1N the results were aSyn 5UTR act -105.8.
O=C(Nc1ccccc1)Nc1cccc2cccnc12 was read as aSyn 5UTR act -178.
Screening CCN(CC)c1ccc(/C=N/Nc2nc(C)cc(=O)[nH]2)c(O)c1 returned aSyn 5UTR act inactive.
Cc1cccc2nc(CSc3ccc(Cl)cc3)cn12 was read as aSyn 5UTR act -118.0.
For CCOc1cc(/C=C2\SC(=S)N(Nc3ccccc3)C2=O)ccc1O the results were aSyn 5UTR act -164.6.
`CSc1ccccc1-c1nnc(-c2ccc(C)cc2)o1` gave aSyn 5UTR act -105.8.
Screening CCC1(c2ccc(Cl)cc2)NC(=S)N(c2ccc(C)cc2)N1 (configuration not stated) returned aSyn 5UTR act -308.
For CCOC(=O)c1cc(-c2ccc(C)cc2)nc2nc(SC)[nH]c(=O)c12 the results were aSyn 5UTR act inactive.
